Rows were chosen to be rich in hits. Some 8% of all compounds tested hit in one or more screens of this group.
Gal4-VP16 FLuc – Gal4-VP16 reporter inhibition counter-screen; Drosophila S2 Gal4-VP16 UAS-luciferase, luminescence, 20 h; Potency, µM (titrated, usually from 53.6 µM), inactives show at the highest dose activity, negative = inhibition, most hits filed as inhibitors; 310,000 compounds, 3.5% hits;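 further: Gal4-VP16 expression switched on by copper sulfate through the metallothionein promoter; potency means the concentration at half of the fitted maximal effect; nearly all actives have a fitted effect of over 50% in size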
Coupling enz – inhibits coupling enzyme system, counter-screen for aldolase hits; AID 2472; 290,000 compounds, 0.67% hits; coupling enzyme system counterscreen, AmpLite Red fluorescence; activity change, negative = inhibition, % at 58.2 µM, hits read low; in the data active means activity change below about -30%
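First, compound is pin-transferred into glyceraldehyde-3-phosphate coupling-enzyme reagent at 57.5 uM final and held 10 min at RT. Next, substrate, coupling system and AmpLite Red are added. After 20 min RT, fluorescence (525/598 nm) is read.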
TSHR antagonist – antagonists of human thyroid stimulating hormone receptor; P16473; TSHR-expressing cells, TSH-stimulated cAMP HTRF, 2 h; stronger effect = lower value; activity change, negative = inhibition, % at 11.5 µM; 330,000 compounds, 0.2% hits; AID 504810;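 active means activity change below a set negative limit, meaning inhibition stronger than a set level, cut at about -70% in these data; inconclusive means activity change between two set negative limits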
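Inhibition of cAMP made by TSHR-expressing cells under TSH stimulation (4nM final, EC80; 2 h, 37 deg C) is quantified with a one-step lysis HTRF kit, anti-cAMP cryptate versus cAMP-d2.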
RORgamma inh – blocks mouse ROR gamma transcriptional activity. 310,000 compounds, 5.4% hits. Potency, µM (highest dose often 53.6 µM), without a hit: top-dose activity change, negative = inhibition, actives largely listed as inhibitors. Drosophila S2 Gal4-RORgamma UAS-luciferase reporter, 20 h; further: potency means the concentration at half of the fitted maximal effect; nearly all actives have a fitted effect of over 60% in size
Target sequence (P51450 whole entry, looked up, the tested form may be a part): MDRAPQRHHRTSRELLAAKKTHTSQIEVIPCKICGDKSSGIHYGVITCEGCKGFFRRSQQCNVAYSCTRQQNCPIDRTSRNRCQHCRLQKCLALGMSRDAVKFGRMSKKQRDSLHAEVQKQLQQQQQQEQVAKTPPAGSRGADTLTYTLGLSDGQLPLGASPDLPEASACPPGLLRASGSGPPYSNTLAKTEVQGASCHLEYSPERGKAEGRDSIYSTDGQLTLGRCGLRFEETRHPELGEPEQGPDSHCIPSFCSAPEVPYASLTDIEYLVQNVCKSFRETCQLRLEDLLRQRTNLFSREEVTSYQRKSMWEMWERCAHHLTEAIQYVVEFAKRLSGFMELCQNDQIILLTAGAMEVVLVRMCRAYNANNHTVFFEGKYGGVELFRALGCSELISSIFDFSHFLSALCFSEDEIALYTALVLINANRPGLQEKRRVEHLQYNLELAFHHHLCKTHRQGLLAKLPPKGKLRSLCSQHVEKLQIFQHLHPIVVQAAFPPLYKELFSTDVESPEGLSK
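In this cell-based reporter format, copper sulfate (700 uM final) drives Gal4–ROR gamma fusion expression from a metallothionein promoter in Drosophila Schneider cells; compounds preincubated 1 hr, reporter read after 20 hr at ambient temperature.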
ELG1 repair inh – ELG1-dependent DNA repair inhibition; HEK293T ELG1-luciferase reporter, luminescence, 16 h; DNA damage induced by 5-fluorouridine; AID 504467; Potency, µM (highest dose often 46.1 µM), for the others: top-dose activity change, negative = inhibition, most hits filed as inhibitors; 330,000 compounds, 2.3% hits; further: potency means the concentration at half of the fitted maximal effect; nearly all actives have a fitted effect of over 55% in size
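5-Fluorouridine DNA damage + compound/DMSO, 2,000 cells/well, 16 h, 37 °C/5% CO2. ONE-Glo, 30 min RT, luminescence. Readout = decrease in reporter signal.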
Numbers without * were called inactive; ? = inconclusive; / = not tested or not shown; [ ] = another dose, or the depositor's remark. Unless noted, the call rests on the fitted dose curve; in most records, active means well fitted curve in the direction sought with a large enough effect; inconclusive means small, poorly fitted or top-dose-only effect, or another doubt; inactive means no such curve, though single readings can be large; an effect the other way counts as inactive or inconclusive. On the % scale 0 is the no-effect control and ±100 the full control effect.

SMILES	Gal4-VP16 FLuc	Coupling enz	TSHR antagonist	RORgamma inh	ELG1 repair inh
CCN(CC)CC(=O)Nc1nc(-c2ccc(Cl)cc2)cs1	20µM*	0	-10	8.9µM*	0%
O=C(N/N=C\c1ccccn1)c1ccccc1O	4.5µM*	0	5	2µM*	?
COc1ccccc1NC(C)=O	-1%	0	1	-15%	6%
COc1ccccc1N1C(=O)CC(Sc2n[nH]c(-c3cccc(C)c3)n2)C1=O (stereo unspecified)	5µM*	1	2	2.8µM*	18%
O=C(O)c1ccc(N/N=C/c2cc3cc4c(cc3nc2Cl)OCCO4)cc1	4µM*	0	-21	2.5µM*	?
CC1(C)S[C@@H]2[C@H](NC(=O)[C@@H](N)c3ccccc3)C(=O)N2[C@H]1C(=O)O[C@H]1OC(=O)c2ccccc21	-1%[17 µM]	1	/	8%[2.98 µM]	/
COc1ccc(-c2cc(=O)c3cc(F)ccc3[nH]2)cc1	1%[96.6 µM]	0	-3	-2%[96.6 µM]	?
COc1cccc(NC(=O)C(C)C)c1	/	/	-12	/	-4%
CS(=O)(=O)c1ccc(Cl)c(NC(=O)CN2CCCC2c2ccc3c(c2)OCCCO3)c1 (stereo unspecified)	/	/	-12	/	?
Cc1ccc(C)c(NC(=S)NCCSc2ccc(Cl)cc2)c1	5µM*	-2	-11	2.5µM*	2%
COCC(=O)N1CCC(Oc2ccc(C(=O)NCCCC3CCCC3)cc2)CC1	16%	/	-10	29%	28%
N/C(=N\OC(=O)c1ccc(=O)n(Cc2ccccc2)c1)c1ccccn1	2%[10 µM]	3	12	11%	6%
CCOC(=O)[C@H]1[C@H]2COc3ccc(OC)cc3[C@@H]2N2C(=O)[C@H](C)NC(=O)[C@@]12C	/	/	1	/	4%
CC(C)COc1cccc(-c2cc(C(=O)Nc3ccon3)c3ccccc3n2)c1	28µM*	-1	-119*	?	?
CCSC(=S)c1c(C)[nH]n(-c2ccccc2)c1=O	1.1µM*	-12	-10	0.35µM*	?
CC(CC(=O)N1CCN(c2cccc(Cl)c2)CC1)S(=O)(=O)c1ccc2c(c1)NC(=O)CO2 (stereo unspecified)	14µM*	/	-35	-41%	?
COc1ccc(CC(=O)Nc2ccc(-c3nnc(-c4ccccc4)o3)cc2)cc1OC	-12%	7	14	24%	?
COc1c2ccoc2nc2c(OC)c(OC[C@@H](O)C(C)(C)O)ccc12	/	/	7	/	?
O=C(CSc1nnc(-c2ccco2)n1Cc1ccccc1)NCc1ccccc1	-15%	2	0	?	21µM*
Cc1noc(C)c1NC(=O)N(C)C[C@H]1Oc2ccc(NC(=O)Cc3ccccc3)cc2C(=O)N([C@H](C)CO)C[C@@H]1C	/	/	5	/	11%
COc1ccc2c(c1)cc(C(=O)N/N=C/c1c(O)c(C(=O)O)cc3ccccc13)n2C	18µM*	1	-5	11µM*	14%
CC1CCN(S(=O)(=O)c2ccc(C(=O)Nc3ccccc3-c3nc4ccccc4[nH]3)cc2)CC1	-13%	-1	-6	0%	16µM*
COC(=O)COc1ccc2oc(=O)cc(-c3cc4cccc(OC)c4o3)c2c1	-6%	/	-8	-1%	-4%
O=S(=O)(c1cc(Br)c(Cl)s1)N1CCCC1	-21%	5	-78*	20%	-3%
O=C(N/N=C/c1ccoc1)c1ccc([N+](=O)[O-])cc1	?	/	5	?	-2%
SMILES	Gal4-VP16 FLuc	Coupling enz	TSHR antagonist	RORgamma inh	ELG1 repair inh
Cc1ccc(C2=NN(CCC#N)C(=O)CO2)cc1	15%	0	0	3%	13%
CCCCCC(=O)NC(=S)Nc1ccc(Cl)cn1	7.9µM*	-1	-11	7.1µM*	-1%
O=C(CCCN1C(=O)c2ccccc2C1=O)Nc1ccc2c(c1)OCCO2	7%	-1	-9	15%	5%
O=c1c2ccccc2oc2ccc(NCCCN3CCOCC3)cc12	-21%	0	-2	?	?
CC1=C(C)CS(=O)N(S(=O)(=O)c2ccccc2)C1 (stereo unspecified)	11µM*	0	10	8.9µM*	?
O=C(CCCCCNc1nc(=S)[nH]c2ccccc12)NCCc1ccccc1	-10%	-2	10	?	?

Compound activity as filed in PubChem BioAssay.
